Tg IFNy HTS = inhibitors of Toxoplasma gondii growth with IFN-gamma. Toxoplasma gondii growth in IFN-gamma-treated host cells; hits give low values. activity change, negative = inhibition, % (test concentration not listed). 69,000 compounds, 3.8% hits. AID 1259416; in the data active means activity change below about -70%, passing the limit was not always enough;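 further: host cells are HeLa cells infected with Toxoplasma gondii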
Hits are given with their value; ! = a repeat was not active. This excerpt belongs to a sample that is enriched for hits.

Screening O=C(Nc1nc(C23CC4CC(CC(C4)C2)C3)cs1)c1ccccc1 returned Tg IFNy HTS -107.
For O=C(NCc1ccc(-c2ccc(F)cc2F)o1)Nc1ccc(Cl)cc1 the results were Tg IFNy HTS inactive.
For CC(C)NC(=O)N1CCC2(CC(Nc3cnccn3)CO2)C1 (stereo not given) the results were Tg IFNy HTS inactive.
`COCC1CN(C(=O)c2ccncc2)Cc2nccn2C1` (stereo not given) gave Tg IFNy HTS inactive.
`COc1ccccc1C(=O)Nc1ccc2c3c(cccc13)CC2` gave Tg IFNy HTS -102.
`CC(C)(C)c1ccc(NC(=S)NCCc2ccncc2)cc1` gave Tg IFNy HTS inactive.
For FC(F)(F)c1cc2[nH]c(=S)[nH]c2cc1Cl the results were Tg IFNy HTS -93.
For CCc1ccc(CNC(=O)c2c(O)c3cccnc3n(-c3cccc(F)c3)c2=O)cc1 the results were Tg IFNy HTS inactive.
Screening Cc1ccc(NC(=O)N2CCC(c3nc(C(=O)N4CCCC4)c(C)o3)CC2)cc1 returned Tg IFNy HTS inactive.
`COc1cc2c(cc1OC(C)C)[C@H](c1ccc(Cl)cc1)N(c1ccc(N(C)CC3CCC(N4CCN(C)C(=O)C4)CC3)cc1)C(=O)C2` (stereo not given in full) gave Tg IFNy HTS -79.
`c1ccc(-n2ncc3c(NC4CCCCCCCCCCC4)ncnc32)cc1` gave Tg IFNy HTS inactive.
CC(C)Cc1nc(CN(C)Cc2ncc[nH]2)no1 was read as Tg IFNy HTS inactive.
Screening COC[C@H](NC(=O)c1cnc(C)s1)C(=O)N[C@@H](COC)C(=O)N[C@@H](Cc1ccccc1)C(=O)C1(C)CO1 (stereo not given in full) returned Tg IFNy HTS -77.0.
`Cc1ccc(-c2nc(C)c(CCNC(=O)C(=O)Nc3ccc([N+](=O)[O-])cc3)s2)cc1` gave Tg IFNy HTS inactive.
C[C@@H]1CCCCO[C@H](CN(C)Cc2ccncc2)[C@@H](C)CN([C@H](C)CO)C(=O)c2cc(NS(=O)(=O)c3ccc(Cl)cc3)ccc2O1 was read as Tg IFNy HTS inactive.
Screening CCOC(=O)c1cnc(S(=O)(=O)CC)[nH]1 returned Tg IFNy HTS inactive.
`CSCCNC(=O)Nc1ccc(Cl)cc1` gave Tg IFNy HTS inactive.
CCN1CCC2(CC1)OC(=O)C(C)=C2C(=O)NCCCN1CCN(c2ccccc2F)CC1 was read as Tg IFNy HTS inactive.
COc1ccc(CN(Cc2cnc(N(C)C)nc2)C2CC(C)(C)NC(C)(C)C2)cc1 was read as Tg IFNy HTS inactive.
Screening COc1ccccc1N(Cc1nc(-c2cccc(Cl)c2)oc1C)S(=O)(=O)c1ccccc1 returned Tg IFNy HTS inactive.
Screening CCn1c(CN2CCCC(n3c(=O)oc4ccc(Cl)cc43)C2)nc2ccccc21 (stereo not given) returned Tg IFNy HTS -87.
For CNC(=O)CC1CCN(C2CCCNC2)CC1 (stereo not given) the results were Tg IFNy HTS inactive.
Screening COC(=O)[C@@H]1C[C@@H](N(C)C)CN1C(=O)CC(=O)Nc1ccc(C)cc1 returned Tg IFNy HTS inactive.
`Cn1c(CN2CCN(C3CCCCC3)C(=O)C2)nc2ccccc21` gave Tg IFNy HTS inactive.
Screening COC(=O)c1cc2n(n1)CCCN(C(=O)c1cccc3[nH]c(C)nc13)C2 returned Tg IFNy HTS inactive.
Screening CCOc1ccc(-c2noc(-c3c(O)c4cc(F)ccc4n(C)c3=O)n2)cc1 returned Tg IFNy HTS inactive.
Screening O=C(CCc1nnc(-c2ccccc2)o1)NCc1ccccc1OC(F)(F)F returned Tg IFNy HTS inactive.
For CC(C)c1nn(C)c2c1C(c1nc(-c3ccc(Cl)cc3)no1)CC(=O)N2 (stereo not given) the results were Tg IFNy HTS -85.
Screening N#CC(C#N)=C(N)/C(C#N)=C/c1cc(O)c(O)c(O)c1 returned Tg IFNy HTS inactive.
`CCOC(C)c1ccc(-c2nccc(OC)n2)cc1` (stereo not given) gave Tg IFNy HTS inactive.
For Cc1nc(N2CCOC(C(F)(F)F)C2)c2ccsc2n1 (stereo not given) the results were Tg IFNy HTS inactive.
Screening CN1CC2(CCN(C(=O)c3cc(-c4ccccc4)nc4ccccc34)C2)OC1=O (stereo not given) returned Tg IFNy HTS inactive.
Fc1ccccc1Cn1c(-c2cncs2)nc2ccccc21 was read as Tg IFNy HTS inactive.
Screening Cc1sc(NC(=O)CSc2nc3cc4c(cc3cc2C#N)OCCO4)c(C#N)c1C returned Tg IFNy HTS inactive.
`CS(=O)(=O)CC(=O)N1C[C@@H]2COC[C@]2(COCc2ccncc2)C1` gave Tg IFNy HTS inactive.
CCn1c(=O)c(-c2ccn[nH]2)cc2c(C)nc(N)nc21 was read as Tg IFNy HTS -74.4.
For Oc1c(Cl)c2nc3ccccc3nc2c2ccccc12 the results were Tg IFNy HTS -105.
Cc1ccc(-c2coc(-c3ccc(NS(=O)(=O)c4ccc(C(C)(C)C)cc4)cc3)n2)c(C)c1 was read as Tg IFNy HTS inactive.
Screening CC1CCN(c2ncnc3c2cnn3CC(=O)Nc2cccc(C(F)(F)F)c2)CC1 returned Tg IFNy HTS -72.5.
Screening COc1ccc(C(=O)Cn2nnc(-c3ccccc3NC(=O)c3ccc(F)cc3)n2)cc1 returned Tg IFNy HTS inactive.
For COc1cccc(-n2c(=O)c(C(=O)NCc3ccccc3F)c(O)c3cccnc32)c1 the results were Tg IFNy HTS inactive.
`Cc1ccsc1CN(CCN(C)C)C(=O)CN` gave Tg IFNy HTS inactive.
CCc1ccc(S(=O)(=O)N2CCC(C(=O)NCCc3csc(-c4ccccc4)n3)CC2)cc1 was read as Tg IFNy HTS inactive.
`Cc1ccc(NC(=O)C(=O)NCCc2sc(-c3cccc(F)c3)nc2C)cc1F` gave Tg IFNy HTS inactive.
Cn1cnnc1Sc1nc2c(c(=O)n(C)c(=O)n2C)n1C was read as Tg IFNy HTS inactive.
For CN(Cc1ccc(-n2cccn2)cc1)Cc1ccc(-c2ccn[nH]2)o1 the results were Tg IFNy HTS inactive.
Cc1ncsc1CCN(C)c1nc(-c2cccnc2)nc2c1cnn2C was read as Tg IFNy HTS inactive.
O=C(NC12CC3CC(CC(C3)C1)C2)c1cccnc1 was read as Tg IFNy HTS inactive.
For Clc1ccc(-c2nc(NCc3ccc4c(c3)OCO4)ncc2-c2ncc[nH]2)cc1 the results were Tg IFNy HTS -106.4.
`Cc1nc(-c2cc(S(=O)(=O)NCCN3CCC(C)CC3)c(C)s2)sc1C` gave Tg IFNy HTS inactive.
CC(=O)c1ccc2c(c1)N(CCCN1CCN(CCO)CC1)c1ccccc1S2 was read as Tg IFNy HTS inactive.
Screening Cc1oc(-c2ccc(NC(=O)c3cc(F)ccc3Cl)cc2)nc1Cn1cccn1 returned Tg IFNy HTS -92.
Screening Cc1cnc(-n2cnnc2)c(-c2ccc3c(c2)OCCO3)c1 returned Tg IFNy HTS inactive.
Screening Cn1cc(CN2CC[C@H]3[C@@H]2CCN3C(=O)C2CCOC2)cn1 (stereo not given in full) returned Tg IFNy HTS inactive.
Cc1ccc(NC(=O)Nc2ccc(OCc3ccccc3)cc2)cc1NS(C)(=O)=O was read as Tg IFNy HTS inactive.
CCCCOc1c(C(=O)c2c(F)cc(C)cc2F)cnc2n[nH]cc12 was read as Tg IFNy HTS -91.5.
